# Measurements published in PubChem BioAssay (NCI).
# Where “and” joins values, the source holds several entries; their conditions need not be identical. Identical values can stand only once. This is part of a sample that, as a whole, favours compounds with a hit. Of some 83,000 tested, about 20% had one in any assay.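 Activity criterion: percent growth below 10, measured after cells in 96-well plates were exposed to a single compound concentration for 48 hours.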 Calls of active or inactive are those of the source.
# Test system: NCI/ADR-RES ovarian
# Experiment: NCI-60 one-dose screen, 48 h (100 = growth as untreated, 0 = no growth, -100 = all killed)
# Conditions: 1 µM
# Procedure: Growth inhibition of the NCI/ADR-RES human […] tumor cell line is measured as a screen for anti-cancer activity. Cells are grown in 96 well plates and exposed to the test compound for 48 hours. Compounds are tested at a single concentration, which is 10^-5 M for most compounds. The reported endpoint is percent growth (GI% or GIPRCNT), where numbers from 0 - 100% represent growth inhibition, and numbers from -100% - 0 represent cell death. For example, a value of 40 represents 60% growth inhibition. A value of 0 means no net growth occurred over the course of the experiment. A value of -40 indicates 40% of cells at the beginning of the experiment died by the end of the experiment. A value of -100 means all cells are dead at the end of the experiment.
# NCI-60 Human Tumor Cell Lines Screen was performed using the standard one-dose NCI protocol, which is described in more detail at https://dtp.cancer.gov/discovery_development/nci-60/default.htm.
# Compounds with GIPRCNT values below 10 were considered active. Activity score was based on GIPRCNT using the following formula: […]
# Score is 0 for GIPRCNT values of 100 or above, 50 for GIPRCNT values of 0, and 100 for GIPRCNT values of -100.
row,SMILES,growth
1,CNC(=O)c1cc(Oc2ccc(CC(=O)Nc3cc(C(C)(C)C)nn3C)cc2)ccn1,85.3% (inactive)

# Same assay, conditions: 10 µM
row,SMILES,growth
1,CNC(=O)c1cc(Oc2ccc(CC(=O)Nc3cc(C(C)(C)C)nn3C)cc2)ccn1,76% (inactive)
2,COc1ccc(Cl)cc1C(=O)NCCc1ccc(S(=O)(=O)NC(=O)NC2CCCCC2)cc1,103% (inactive) and 107% (inactive)
3,CC#C[C@]1(O)CC[C@H]2[C@@H]3CCC4=CC(=O)CCC4=C3[C@@H](c3ccc4c(c3)OCO4)C[C@@]21C,76.7% (inactive)

# Same assay, conditions: 10 µM unless noted
row,SMILES,growth
1,CC(C)(O)Cn1cc(-c2ccc3nc(OC4CC4)ccc3c2)c2c(N)ncnc21,94.9% (inactive) and 67.1% (inactive)
2,COc1ccccc1NC(=O)OCC#CCOC(=O)Nc1ccccc1OC,98.7% (inactive) and 92.7% (inactive)
3,Nc1ccc2ccc(N)cc2c1,73.5% (inactive)
4,O[C@H](c1cc(C(F)(F)F)nc2c(C(F)(F)F)cccc12)[C@@H]1CCCCN1,65.7% (inactive) and 56.1% (inactive)
5,CC(C)N=c1cc2n(-c3ccc(Cl)cc3)c3ccccc3nc-2cc1Nc1ccc(Cl)cc1,23.2% (inactive) and -2.63% (active) and 39.2% (inactive)
6,CCOc1ccc(Nc2c3ccccc3nc3ccccc23)cc1,82.8% (inactive) and 22.6% (inactive) and 16.8% (inactive)
7,CC1=C[C@H]2c3c(c(O)c(O)c4oc5cc(O)cc(O)c5c(=O)c34)[C@H](c3cc(O)c(O)c4oc5cc(O)cc(O)c5c(=O)c34)[C@H]2C(C)(C)C1,55.8% (inactive) and 23.7% (inactive)
8,CNc1cc(-c2cccc(OC(F)(F)F)c2)nc2ccc(N3CCCC3)cc12,59% (inactive) and 20.9% (inactive) and 21.3% (inactive)
9,NC(=S)NN=C1CCC(C2CCCCC2)CC1 (stereo not given),96.8% (inactive) and 102% (inactive)
10,O=C(O)C1C2C=CC(C2)C1C(=O)O (stereo not given),104% (inactive) and 112% (inactive) and 118% (inactive)
11,CC(C)Oc1ccc2cc(-c3nn(CC4CCNCC4)c4ncnc(N)c34)ccc2c1,94.7% (inactive) and 64.2% (inactive)
12,Cc1ccc(-c2noc(CC(=O)c3ccc([N+](=O)[O-])cc3)n2)cc1,104% (inactive)
13,CC(C)Cc1ccc(C(C)C(=O)NCc2ccc(Cn3c(=O)sn(CCCI)c3=O)cc2)cc1 (stereo not given),106% (inactive) and -18.5% (active)
14,Cc1ccc(S(=O)(=O)NCN2C(=O)c3ccccc3C2=O)cc1,110% (inactive)
15,Cn1cc(-c2cc3c(Nc4ccc(CC(=O)Nc5cc(C(C)(C)C)on5)cc4)ncnc3[nH]2)cn1,79.5% (inactive) and 80.3% (inactive)
16,CC(O)(CC(=O)CC(=O)c1ccccc1)c1ccccc1 (stereo not given),83.1% (inactive) and 72.9% (inactive)
17,Cc1cc(O)c2c(c1)C(=O)c1cc(O)cc(O)c1C2=O,91.6% (inactive) and 101% (inactive)

row,SMILES,growth
1,Cc1cccc(/C=C\C(=O)c2ccc(Cl)cc2)c1,101% (inactive) and 99.2% (inactive)
2,CC1=C(/C=C/C(C)=C/C=C/C(C)=C/C(=O)Nc2ccc(O)cc2)C(C)(C)CCC1,39.1% (inactive)
3,O=C1c2ccccc2C(=O)c2c(NCCNCCO)ccc(NCCNCCO)c21,-24.9% (active) and 93.1% (inactive) and 102% (inactive)
4,Cn1c(=O)c2[nH]c(CCCCCCCCc3nc4ccccc4[nH]3)nc2n(C)c1=O,87.6% (inactive) and 94.4% (inactive)
5,CCN(CC)CCCC(CNc1ccnc2cc(Cl)ccc12)c1ccc(Cl)cc1 (stereo not given),19.5% (inactive) and 15.9% (inactive)
6,Nc1ccc2[nH]c(-c3ccccc3)cc(=O)c2c1,70.5% (inactive)
7,Oc1ccc(/C=C/c2ccccc2)cc1,43.5% (inactive) and 41.6% (inactive)
8,CCN(CC)CCOc1ccc2c(c1)C(=O)c1cc(OCCN(CC)CC)ccc1-2,69.7% (inactive) and 70.8% (inactive)
9,CN(Cc1ccccc1)Cc1ccccc1,102% (inactive)
10,CNC(=O)c1cc(Oc2ccc(NC(=O)Nc3ccc(Cl)c(C(F)(F)F)c3)cc2)ccn1,-10.9% (active) and -12.5% (active)
11,CC[N+](CC)(CC(=O)Nc1c(C)cccc1C)Cc1ccccc1,90.3% (inactive) and 102% (inactive)
12,CC(C)C(=O)Nc1ccc([N+](=O)[O-])c(C(F)(F)F)c1,86.2% (inactive) and 96% (inactive)
13,O=C(Nc1ccc(Cl)cc1)c1cc2ccccc2cc1O,12.5% (inactive) and 6.49% (active)
14,Nc1nc(SC/C=C/CCl)c2[nH]cnc2n1,103% (inactive) and 106% (inactive)
15,Cc1cc(C)c(N)c(Br)c1,113% (inactive) and 69.2% (inactive)
16,O=S1(=O)CC(Br)C(Br)C1 (stereo not given),68.5% (inactive) and 110% (inactive)

# Same assay, conditions: 30 µM
row,SMILES,growth
1,CNC(=O)c1cc(Oc2ccc(CC(=O)Nc3cc(C(C)(C)C)nn3C)cc2)ccn1,53.7% (inactive)

# Same assay, conditions: 100 µM
row,SMILES,growth
1,COc1ccc(Cl)cc1C(=O)NCCc1ccc(S(=O)(=O)NC(=O)NC2CCCCC2)cc1,76.6% (inactive)
2,CC#C[C@]1(O)CC[C@H]2[C@@H]3CCC4=CC(=O)CCC4=C3[C@@H](c3ccc4c(c3)OCO4)C[C@@]21C,-15.3% (active)
